# Assay results published in publication PMC6212790, “How bacterial xenogeneic silencer rok distinguishes foreign from self DNA in its resident genome”.
# Whole data set: some 33,000 sequences, median “e-score” near -0.038, cut for the highest 2% near 0.33. The entries come from a sample that favours the highest values as a whole.
# Target: T1, GST-Rok-C97-191 (Bacillus subtilis subsp. subtilis str. …, UniProt O34857 97-191)
# T1 sequence: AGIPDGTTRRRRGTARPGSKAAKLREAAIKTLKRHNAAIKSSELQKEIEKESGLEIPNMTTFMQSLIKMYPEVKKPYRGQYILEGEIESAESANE
# Test: protein binding microarray; Rok is a gene silencer of Bacillus subtilis; high values mean tight binding
# Conditions: protein: recombinant; tags: GST (pTH5325, pDEST15-Magic modified); dsDNA, one strand shown
# Method in brief: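 Every oligonucleotide joins a 25-mer constant primer to a 35-mer variable part drawn from a de Bruijn sequence of order 10, so each non-palindromic 8-mer appears at least 32 times and each palindromic 8-mer 16 times. The preference for every 8-mer is reported as a unitless, rank-based enrichment score (E-score). This score spans 0.5 for the most favored 8-mer to −0.5 for the most disfavored.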
row,Sequence,binding signal
1,GGAAATTA,0.28 E-score
2,TACCCATA,0.234 E-score
3,CGTAAAAA,-0.0178 E-score
4,GCCTACTA,0.229 E-score
5,GATGAAGC,0.0229 E-score
6,CTTATTCA,0.048 E-score
7,GGTAGGAA,0.247 E-score
8,TTACATAA,0.288 E-score
9,CATACTAA,0.0976 E-score
10,CCTGTCCC,0.0167 E-score
11,GATATGTA,0.303 E-score
12,AGCCGTTA,0.0336 E-score
13,CTTTAACA,0.072 E-score
14,CTATACCA,0.201 E-score
15,AAATAGTG,0.215 E-score
16,AGCGGTAT,0.237 E-score
17,ATGAATCA,-0.0987 E-score
18,TACTGTAA,0.323 E-score
19,ATGTGCAC,-0.0271 E-score
20,ATCTATAG,0.295 E-score
21,AAATGCCC,0.00515 E-score
22,GTCGCCTA,-0.125 E-score
23,ACAACTAT,0.321 E-score
24,ACTAGTCT,0.215 E-score
25,CGTTTCGA,-0.111 E-score

row,Sequence,binding signal
1,CTATAAAC,0.291 E-score
2,GAAGCTAC,0.309 E-score
3,GTAGATTA,0.344 E-score
4,GATAAGCA,0.0731 E-score
5,TAGTAACA,0.345 E-score
6,AGTAGGTG,0.127 E-score
7,ACGCTCAC,-0.0887 E-score
8,GTTGTATA,0.351 E-score
9,CTAGTCGA,0.131 E-score
10,CCAGTGAC,-0.156 E-score
11,AATAAGAC,0.0721 E-score
12,CGTAGGTA,0.336 E-score
13,CGCTAGAC,0.00486 E-score
14,AACCAAAA,0.0375 E-score
15,CGTAGATA,0.21 E-score
16,AGTAGTAA,0.404 E-score
17,AGGTTCAG,0.0249 E-score
18,ATACGACC,0.00262 E-score
19,GGAGTTGA,-0.137 E-score
20,GACTAGAA,0.206 E-score
21,CAATTCTA,0.287 E-score
22,GATCCAAC,-0.164 E-score
23,ACTACCAT,0.353 E-score
24,TACCTAAA,0.369 E-score
25,CACGATGA,-0.103 E-score

row,Sequence,binding signal
1,AGTAGATC,0.323 E-score
2,ATTATTAA,0.199 E-score
3,TAGCAGAA,0.073 E-score
4,GCTTATAA,0.101 E-score
5,AGGACCGG,-0.171 E-score
6,AAAATTAC,0.327 E-score
7,CCACTAAC,0.0126 E-score
8,ATGATATG,0.226 E-score
9,AACTATAT,0.415 E-score
10,AGTCTACA,0.0463 E-score
11,ACTCAAGA,-0.0762 E-score
12,GCCATTGA,-0.0503 E-score
13,AAGAGTAG,0.212 E-score
14,TAAATATA,0.378 E-score
15,CACTAGAA,0.304 E-score
16,GCTCGTAA,0.0484 E-score
17,AGAAATAT,0.346 E-score
18,GTATTAAA,0.158 E-score
19,ACTAACAC,0.0585 E-score
20,CTACATAC,0.274 E-score
21,ATTTTGAC,0.235 E-score
22,GAGAAATC,0.0248 E-score
23,CCTAGTAG,0.25 E-score
24,CATAATGA,0.175 E-score
25,ACTAAATC,0.35 E-score

row,Sequence,binding signal
1,AAATTACT,0.358 E-score
2,CTCTATTA,0.246 E-score
3,ACAAATAC,0.266 E-score
4,GACTACTC,0.127 E-score
5,CCTAGGTA,0.144 E-score
6,ATATGGTG,0.159 E-score
7,GGACTAAA,0.0947 E-score
8,CCTTAGAC,-0.116 E-score
9,CATAGTAA,0.272 E-score
10,CTTCTAGC,0.138 E-score
11,CTAAGTAG,0.275 E-score
12,CGCCGTTC,-0.164 E-score
13,GCTTTCTA,0.319 E-score
14,CGTAATAG,0.247 E-score
15,ATAAGATA,0.372 E-score
16,AATGTATC,0.187 E-score
17,ATACTGCA,0.287 E-score
18,AACCAGCA,0.0878 E-score
19,GTTAGAAC,0.125 E-score
20,AGTTTCTG,0.0882 E-score
21,AAATACAC,0.25 E-score
22,AACTAGCA,0.346 E-score
23,GAATGGTC,-0.121 E-score
24,ATTTATAG,0.358 E-score
25,TGGTCTAA,0.0359 E-score

row,Sequence,binding signal
1,ACATATGG,0.132 E-score
2,CAGTAAAA,0.188 E-score
3,ATACTTAA,0.00261 E-score
4,GTTTCTAA,-0.0431 E-score
5,ACTTATAT,0.29 E-score
6,GGTAGAAC,0.4 E-score
7,GAAGCCGA,-0.0818 E-score
8,AGTACGAG,0.125 E-score
9,CTGTAATC,0.13 E-score
10,TCCGCTCA,-0.118 E-score
11,AAATCTGT,0.141 E-score
12,TATATACA,0.402 E-score
13,ATAGGTAA,0.225 E-score
14,TAGATACA,0.329 E-score
15,GTTATATA,0.31 E-score
16,ACAATTTG,0.104 E-score
17,CGCTAATA,0.286 E-score
18,TACGACAA,0.151 E-score
19,TAATACTA,0.401 E-score
20,GTAGTGCA,0.015 E-score
21,GGACGGAA,-0.113 E-score
22,ACTGAAGT,0.155 E-score
23,ATCTATTA,0.353 E-score
24,GACCTTGC,-0.129 E-score
25,ATCCGTAA,-0.0485 E-score

row,Sequence,binding signal
1,AATAGTTA,0.32 E-score
2,ACTAGTTG,0.313 E-score
3,GCATCAAC,0.0173 E-score
4,TAGTGGGA,0.119 E-score
5,CCTAGATA,0.0777 E-score
6,GACTATCA,-0.147 E-score
7,GACTAGTC,0.0585 E-score
8,CGAATCTA,0.256 E-score
9,ACATATAA,0.26 E-score
10,AGTGGTAC,0.202 E-score
11,GGTAGATA,0.432 E-score
12,CCTGTATA,0.157 E-score
13,CGGCAAAC,0.168 E-score
14,AATTTACT,0.416 E-score
15,TATAATAA,0.374 E-score
16,AGTAATTA,0.376 E-score
17,TATTTAAA,0.186 E-score
18,AAGAAATA,0.145 E-score
19,GAATTACC,0.18 E-score
20,CTATAAGA,0.156 E-score
21,ATGATGGG,-0.0998 E-score
22,ATATAGAC,-0.00572 E-score
23,TGACTCCA,-0.0987 E-score
24,GTAACTAA,0.353 E-score
25,ACTACTAC,0.419 E-score

row,Sequence,binding signal
1,TATAGAAA,0.397 E-score
2,GTTATACA,0.253 E-score
3,AAATTTAG,0.242 E-score
4,ATAATACA,0.242 E-score
5,AATAACGA,0.169 E-score
6,ATTCTATC,0.414 E-score
7,AATGTATA,0.35 E-score
8,AATAATAT,0.321 E-score
9,CATCGGAC,0.0521 E-score
10,TCCCTAAA,-0.186 E-score
11,AAATATAG,0.22 E-score
12,AGTTTGTC,0.0866 E-score
13,GCTAGTTA,0.284 E-score
14,AAAGATAC,0.0421 E-score
15,TAGCTACA,0.353 E-score
16,ACATTACT,0.263 E-score
17,AGCAGTCA,0.0635 E-score
18,AACATACA,0.343 E-score
19,GCGAGTTA,0.0475 E-score
20,ATGGCGCA,-0.0193 E-score
21,ACATCCGA,-0.00901 E-score
22,GCTATCTA,0.333 E-score
